Hits are enriched below; roughly 1.7% of the tested compounds scored in any of these assays.
HEK293 tox: cytotoxicity in counter-screen for GLP-1R inverse agonists | 0.13% of 410,000 active | HEK293 cAMP-luciferase reporter cells, luminescence, 24 h | Potency, µM (titrated, usually from 38.3 µM), for the others: top-dose activity change, negative = inhibition, most hits filed as inhibitors;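 also: loss of luciferase light is scored as toxicity; potency is read from the fitted curve at half-maximal effect; % is scaled to controls: 0 for no effect and ±100 for the full control effect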
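Luminescence readout: signal drop marks cytotoxicity. Plated cells grew 12 h at 37 °C, 5% CO2, received 23 nL compound for 24 h, then got luciferase reagent, read after 12 min at RT.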
PTHR1 agonist: PTHR1 (human) receptor agonism | Q03431 | HEK293 GP2 PTHR1 cells, GloSensor cAMP luminescence, 1 h | Potency, µM (highest dose often 115 µM), without a hit: at the top dose activation, most hits filed as activators | 0.075% of 410,000 active | AID 743266; also: potency is read from the fitted curve at half-maximal effect; nearly all actives have a fitted effect of over 55% in size
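HEK-293-derived GP2 cells expressing PTHR1 and a GloSensor cAMP reporter, 3,000/well, plated overnight, given luciferin plus IBMX (each 0.5 mM as added) for 1 h at 37 °C, then compound for 1 h at 37 °C. Luminescence was read after 15 min at room temperature.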
LDHA inh: LDHA (human) enzyme inhibition. P00338. activity change, % (values are at about 110 or 230 µM). AID 1347041. purified LDHA, NADH/diaphorase-resazurin fluorescence; active compounds read low. 0.15% of 480,000 active; in the data active = activity change below about -30%; inconclusive = mostly about -25% to -30%;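 also: plate controls were DMSO wells for no effect and wells without enzyme for full effect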
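LDH5 2 nM; NADH 0.06 mM, pyruvate 0.2 mM; 200 mM Tris pH 7.4, EDTA, Tween-20; 5 min RT. Detection: diaphorase 0.133 mg/mL + resazurin 37 µM, fluorescence ex540/em590 at 0 and 20 min; normalized to enzyme-free and DMSO wells.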
GLP-1R inv ag: inverse agonists of human GLP-1 receptor; 1.6% of 410,000 active; P43220; HEK293 GLP-1R CRE-luciferase, luminescence, 24 h; GLP-1R form is constitutively active; AID 624417; Potency, µM (doses to about 38.3 µM), for inactives: top-dose activity change, negative = inhibition, usual class: inhibitors; also: potency is read from the fitted curve at half-maximal effect; % is scaled to controls: 0 for no effect and ±100 for the full control effect; nearly all actives have a fitted effect of over 55% in size
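Using stably transfected HEK293 (constitutively active GLP-1R, cAMP-luciferase reporter), compounds were incubated 24 hr and luciferase measured by luminescence.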
mIDH1 inhibitor: blocks human mutant IDH1 R132H enzyme; O75874; IDH1-R132H enzyme, NADPH consumption, diaphorase/resazurin fluorescence; Potency, µM (series often up to 76.6 µM), for inactives: top-dose activity change, negative = inhibition, hits mostly inhibitors; 0.093% of 390,000 active; AID 602179; also: potency is read from the fitted curve at half-maximal effect; % is scaled to controls: 0 for no effect and ±100 for the full control effect; nearly all actives have a fitted effect of over 65% in size
Target sequence (O75874 whole entry R132H, stated change not applied): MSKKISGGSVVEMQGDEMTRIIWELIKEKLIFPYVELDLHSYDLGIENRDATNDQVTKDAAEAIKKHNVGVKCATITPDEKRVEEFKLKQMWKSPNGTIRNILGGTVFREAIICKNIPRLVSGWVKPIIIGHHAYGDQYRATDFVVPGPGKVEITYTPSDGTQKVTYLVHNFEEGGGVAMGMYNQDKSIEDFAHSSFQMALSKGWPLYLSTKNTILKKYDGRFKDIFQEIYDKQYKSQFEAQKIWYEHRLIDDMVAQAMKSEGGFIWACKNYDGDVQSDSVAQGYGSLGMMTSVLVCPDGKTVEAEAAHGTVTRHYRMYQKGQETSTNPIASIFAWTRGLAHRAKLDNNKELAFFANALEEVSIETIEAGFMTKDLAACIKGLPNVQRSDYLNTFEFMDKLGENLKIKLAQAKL
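IDH1-R132H (0.5 ug/mL) preincubated 30 min with compound, then NADPH (0.016 mM) and alpha-KG (2 mM) added; 80 min at RT, pH 7.5. Remaining NADPH coupled via diaphorase/resazurin to fluorescence (540/590 nm); concentration-response curves normalized to no-enzyme control.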
GLP-1R agonist: agonists of human GLP-1 receptor; Potency, µM (doses to about 45.6 µM), for the others: at the top dose activation, usual class: activators; 0.007% of 380,000 active; HEK293 GLP-1R CRE-luciferase, luminescence, 4-6 h; cells express a hypersensitive GLP-1R form; P43220; also: potency is read from the fitted curve at half-maximal effect; % of control where 0% means no effect
An asterisk follows results filed as active; i = inactive; ? = inconclusive; / = not tested or not shown; [ ] = another dose, or the depositor's remark. Unless noted, calls follow the shape of the dose curve; as a rule, active = well fitted curve in the direction sought with a large enough effect; inconclusive = small, poorly fitted or top-dose-only effect, or another doubt; inactive = no such curve, though single readings can be large; an effect the other way counts as inactive or inconclusive.

SMILES	HEK293 tox	PTHR1 agonist	LDHA inh	GLP-1R inv ag	mIDH1 inhibitor	GLP-1R agonist
O=C(OCCN1C(=O)c2cccc3c(N4CCOCC4)ccc(c23)C1=O)c1ccccc1Cl	i	-15.8%	-7.1	?	-0.1%	1.9%
COCC(=O)Nc1nc2ccccc2s1	-11.5%	i	-3.5	9.4%	1.9%	3.9%
COc1ccc2c(=O)cc(-c3ccc(C)cc3)oc2c1	/	/	18.2	/	/	/
CC1=C(C(=O)N2CCOCC2)C(c2c(F)cccc2F)NC(=O)N1Cc1ccccc1 (stereo unspecified)	/	/	-18.6	/	/	/
COc1ccc(Nc2nc(N)c(C(=O)c3cc(C)c(C)cc3C)s2)cc1	/	/	2.9	/	/	/
Cc1cc(=O)[nH]c(SCC2COC3(CCCCC3)O2)n1 (stereo unspecified)	3.1%	i	0.5	0.0%	4.3%	-2.1%
C[C@@H]1CCCCO[C@@H](CN(C)Cc2ccc(Cl)c(Cl)c2)[C@@H](C)CN([C@H](C)CO)C(=O)c2cc(NC(=O)CCC(F)(F)F)ccc2O1	-22.0%	i	-2.9	2.82µM*	3.9%	1.1%
CCN(CC)CCCN=Cc1c(O)n(Cc2ccccc2)c(=O)c2ccccc12	-9.7%	i	5.0	12.6µM*	-0.4%	14.2%
O=C(NCc1cccc2ccccc12)C(=O)c1c[nH]c2ccccc12	/	/	-3.1	/	/	/
Cc1ccc(C(C)C)cc1-n1nnc(-c2cccc(Cc3ccc4ccccc4c3)c2)c1C(C)O (stereo unspecified)	-0.1%	i	1.4	3.55µM*	0.7%	-1.2%
CC1=C(C(=O)Nc2cccc(F)c2)C(c2ccsc2)C2=C(CC(C)(C)CC2=O)N1 (stereo unspecified)	-22.5%	i	-6.9	3.98µM*	-1.1%	14.1%
O=C1OCCN1C(=O)[C@H]1[C@H](c2ccc([N+](=O)[O-])cc2)C(c2ccc(F)cc2)=NN1c1ccc(Br)cc1	-14.8%	i	-1.5	10µM*	-2.8%	-1.7%
O=C(NC(NC(=S)Nc1ccccc1)C(Cl)(Cl)Cl)c1cccc(Cl)c1 (stereo unspecified)	?	-90.2%	-19.3	7.94µM*	8.0%	-15.2%
CC(=O)Nc1ccc(OCC(=O)N2CCC(Cc3ccccc3)CC2)cc1	-1.3%	-35.7%	-4.1	12.6µM*	-4.8%	6.7%
O=C(NCCNc1ccc([N+](=O)[O-])cc1C(F)(F)F)c1ccccc1F	9.5%	-17.7%	-7.7	?	-1.2%	14.5%
CC(=O)c1ccc(NC(=O)Cn2c(C)cc(=O)n3nc(-c4cccs4)nc23)cc1	/	/	-0.9	/	/	/
O=C(NCCOc1ccccc1)c1cncc(Br)c1	2.5%	i	0.4	-3.3%	12.3%	6.8%
O=C(c1cccc(S(=O)(=O)N2CCOCC2)c1)N1CCN(C/C=C/c2ccccc2)CC1	-20.8%	i	-2.1	-21.1%	2.0%	1.3%
CCSc1ncc(/C=N/Nc2ccccc2)n1C	?	-3.0%	3.9	3.55µM*	0.2%	14.0%
CCc1cc2c(Sc3nc4ccccc4s3)ncnc2s1	-28.0%	-19.7%[57.5 µM]	-1.7	3.55µM*	5.3%	12.2%
Cc1ccc(C)c(SCC(=O)NCC(c2ccco2)N2CCCCC2)c1 (stereo unspecified)	3.7%	-8.5%	-4.3	11.2µM*	3.6%	-2.7%
CC(C)CNc1oc(-c2ccccc2F)nc1C#N	/	/	-36.4*	/	/	/
CCOC(=O)C1CCN(CC(C)(C)NS(=O)(=O)c2ccc(C)cc2)CC1	-17.4%	5.5%	-7.6	?	-9.9%	3.3%
Cc1sc(NC(=O)CC(C)(C)CC(=O)O)c(C(N)=O)c1-c1ccccc1	/	/	-4.3	/	/	/
C=CCNc1nc(-c2ccccc2)c(C(=O)OCC)cc1C#N	?	-0.1%	-3.2	5.01µM*	11.8%	25.3%
SMILES	HEK293 tox	PTHR1 agonist	LDHA inh	GLP-1R inv ag	mIDH1 inhibitor	GLP-1R agonist
CCCC12CN3CC(C)(CN(C1)C3c1cc(Br)ccc1OC)C2=O (stereo unspecified)	/	/	-8.0	/	/	/
OC(COCC(F)(F)C(F)(F)C(F)(F)C(F)F)Cn1c2ccc(Cl)cc2c2cc(Cl)ccc21 (stereo unspecified)	?	-43.4%	-0.6	1.78µM*	9.6%	-5.1%
CC(=O)SCC(=O)C(C#N)c1ccccn1 (stereo unspecified)	/	/	-1.4	/	/	/
COc1ccc(Nc2ncc(C(=O)N3CCN(c4cccc(Cl)c4)CC3)c3ccccc23)cc1	7.3%	-22.7%	-0.9	8.91µM*	-6.5%	-1.5%
CC(C1CC1)N(Cc1ccccc1)C(=S)Nc1ccccc1 (stereo unspecified)	-12.8%	-12.3%	-9.2	?	0.9%	13.9%
Cc1cc(Nc2ccccc2)n(-c2ccc(Br)cc2)n1	1.2%	-59.1%[57.5 µM]	-2.9	?	3.2%	-11.5%
Cc1cc(C)c(CSc2ncc(-c3ccc([N+](=O)[O-])cc3)[nH]2)c(C)c1	-12.6%	-12.5%	-2.4	8.91µM*	0.4%	-35.9%
c1cc[n+](CCCC[n+]2ccccc2)cc1	1.4%	-21.6%	0.0	3.0%	9.3%	2.6%
Cc1ccc(-c2nc(CSCC(=O)NCCCOC(C)C)c(C)o2)cc1	/	/	2.7	/	/	/
CN1CCC(N(C)CC(=O)Nc2ccc3c(c2)OC(F)(F)O3)CC1	-5.2%	i	-33.9*	?	-1.4%	5.8%
O=C(CSc1ccc(Cl)cc1)N1CCN(c2c(Cl)cccc2[N+](=O)[O-])CC1	-13.1%	-23.2%[57.5 µM]	-0.1	2.82µM*	2.6%	0.9%
COc1ccc2cc(C(=O)C3CCCN(Cc4cccc(C)n4)C3)ccc2c1 (stereo unspecified)	3.16µM*	-2.3%	-4.8	4.47µM*	-1.1%	11.3%
O=C1NC(=S)S/C1=C\c1cc(Cl)ccc1Cl	?	-31.7%	-31.0*	-27.4%	5.5%	-2.8%
Cc1ccc(N/C=C/C(=O)c2ccc(Cl)cc2Cl)cc1C	/	/	0.9	/	/	/
Cc1cc(OCCN2CCC(Cc3ccccc3)CC2)ccc1[N+](=O)[O-]	?	-34.5%	-8.7	11.2µM*	7.0%	-5.0%
COc1cccc(-c2ccc(=O)n(CC(=O)N3CCc4cc(OC)c(OC)cc4C3)n2)c1	/	/	15.6	/	/	/
